# Tests used:
# Test in all cases: PBM binding z-score (relative to random genomic background probes); higher = stronger binding; sequences stand for … in GC…GCGATTGACAGCGTAGAATGAAGG
# [1] = system: LXRa:RXRa (NR concentration 270 nM, RXRa partner concentration 90 nM)
# Method in brief: (§1)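 Custom Agilent 4×180K protein-binding microarrays carried double-stranded probes, each with a 34-nt variable region. These regions held direct-repeat seeds, single-nucleotide variants, half-site ablations and random human genomic background sequences. Ligand-free nuclear receptor dimers were incubated on the arrays for 1 h, antibodies against each partner (one per run) detected binding, and scanned fluorescence was regression-normalized. Binding z-scores take the random background probes as reference.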
# [2] = system: LXRa homodimer (NR concentration 270 nM)
# Method in brief: as §1
# [3] = system: LXRb homodimer (NR concentration 270 nM)
# Method in brief: as §1
# [4] = system: PPARg:RXRa (NR concentration 180 nM, RXRa partner concentration 90 nM)
# Method in brief: as §1
# [5] = system: PPARg:RXRa 270nM:90nM, anti-RXR (NR concentration 270 nM, RXRa partner concentration 90 nM)
# Method in brief: as §1
# [6] = system: PPARg:RXRa 30nM:10nM, anti-RXR (NR concentration 30 nM, RXRa partner concentration 10 nM)
# Method in brief: as §1
# [7] = system: PPARg:RXRa 90nM:30nM, anti-RXR (NR concentration 90 nM, RXRa partner concentration 30 nM)
# Method in brief: as §1
# [8] = system: PPARg:RXRa DBDmut IVT, anti-RXR (DBD mutation: RXRa K156A/R161A, NR concentration 270 nM, RXRa partner concentration 90 nM)
# Method in brief: as §1
Sequence,PBM binding z-score [1],PBM binding z-score [2],PBM binding z-score [3],PBM binding z-score [4],PBM binding z-score [5],PBM binding z-score [6],PBM binding z-score [7],PBM binding z-score [8]
CGAACGAGGTCATGAGTTGATAGCAAATGCCGAT,5.51,0.616,0.023,7.55,6.94,4.16,5.98,5.48
TCTGCTAGGTCAACGATGGTCAGTTAATCTGCTA,2.65,-0.279,0.325,2.14,2.8,1.79,2.47,4.02
GATACGGGGTCAAGGCCAGAGTACGCGTATTGAT,6.02,0.0824,0.667,8.92,8.33,5.85,7.78,4.87
ACGCGGAGGACAAAGGTCAGAGCTACGCCAGTGA,4.13,1.02,0.25,7.04,6.29,4.31,6.15,0.442
AGCGAAAGGTCGAGGTGAGTATAGAGAAAGGGAA,3.18,-0.189,-0.246,3.81,4.31,1.4,3.37,0.228
CAAACCAGGTCAAGAGGTCAAAGTCCGCTTCCCG,6.66,6.64,1.8,8.56,7.51,5.51,7.2,5.93
CCTTACGGGTAACGAGGTTATAGCACGACGAGCG,0.424,-0.553,-0.211,1.49,1.14,0.156,0.641,1.07
AGAATGAGGTCACCAAAGATCAGGGAAACGCTTG,6.5,1.08,0.991,8.68,8.01,5.4,7.63,7.14
AGAATGAGGTCATTAAGATCAGGGAATTGCGGTC,5.58,2.12,1.68,6.93,6.63,3.8,5.83,6.03
CCTAGTTGTTCAGGAGGTCACACACCGGATATGA,4.36,3.87,1.61,2.04,2.98,1.11,1.87,0.958
